From PubChem BioAssay (Tox21)
Values joined by “and” are separate entries in the source; they are usually repeats but may differ in a detail not shown here. Equal entries are not always repeated. Inconclusive results are not listed. Where a structure was tested more than once in an assay, its records may differ in their call. Active and inactive are the calls of the source. Unless noted, the call rests on the fitted dose curve.

Key:
[1] = Nuclear factor erythroid 2-related factor 2/antioxidant responsive element (Nrf2/ARE) small molecule agonists: qHTS cell viability counter screen in human keratinocytes (AID 1919968; active means well fitted cell-killing curve with a large enough effect in the repeat runs; further: nearly all actives have a fitted effect of over 55% in size; further: potency means the concentration at half of the fitted maximal effect)
Method in brief: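 CellTiter-Fluor fluorescence, read 1 h after reagent, gave viability in the same wells as the ARE-luciferase assay. KeratinoSens cells (1,500/well) had 23 h compound exposure at 37 C/5% CO2 following 5 h plating.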

[2] = Nuclear factor erythroid 2-related factor 2/antioxidant responsive element (Nrf2/ARE) small molecule agonists: luciferase reporter gene qHTS assay in human keratinocytes (AID 1919969); further: nearly all actives have a fitted effect of over 35% in size; further: potency means the concentration at half of the fitted maximal effect
[3] = biological target: Gonadotropin-releasing hormone receptor (Homo sapiens) (UniProt P30968); test: Human gonadotropin-releasing hormone receptor (GnRHR) small molecule agonists, calcium flux assay in GnRHR-HEK293 cells (AID 1920063); further: nearly all actives have a fitted effect of over 35% in size
Chain of Gonadotropin-releasing hormone receptor (Homo sapiens) (P30968 whole entry, looked up): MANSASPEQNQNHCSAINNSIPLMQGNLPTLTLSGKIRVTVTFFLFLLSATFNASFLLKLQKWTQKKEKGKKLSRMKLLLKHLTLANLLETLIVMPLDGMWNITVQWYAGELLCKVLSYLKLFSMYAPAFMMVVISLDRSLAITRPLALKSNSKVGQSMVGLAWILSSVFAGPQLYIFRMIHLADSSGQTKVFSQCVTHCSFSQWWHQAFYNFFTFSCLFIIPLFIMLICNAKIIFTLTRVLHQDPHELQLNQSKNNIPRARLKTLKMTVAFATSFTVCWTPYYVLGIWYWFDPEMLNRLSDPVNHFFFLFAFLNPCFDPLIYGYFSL
Method in brief: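 Agonist mode: compounds at 15 concentrations, in triplicate, went onto calcium dye-loaded GnRHR-HEK293 cells. Intracellular calcium was then followed as 480/540 nm fluorescence at 1 s intervals over 3 min.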

[4] = G protein-coupled receptor (GPCR) small molecule agonists, calcium flux assay: HEK293 wild type cell line counter screen (AID 1920065)
Method in brief: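 Calcium flux counter screen: compound added in agonist mode at 15 concentrations in triplicate to dye-loaded parental HEK293 cells. Fluorescence (480/540) read kinetically for 3 min; ATP served as positive control.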

[5] = p53 small molecule agonists, cell-based qHTS assay with rat liver microsomes (AID 1963578)
Method in brief: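 Fluorescence from a beta-lactamase reporter under a p53 response element was measured after cells had been incubated 16 h at 37 C with test compound and rat liver microsomes plus NADPH (0.5 mg/mL final each).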

[6] = p53 small molecule agonists, cell-based qHTS assay with human liver microsomes: qHTS cell viability counter screen (AID 1963579); further: nearly all actives have a fitted effect of over 45% in size
Method in brief: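 Seed p53RE-bla cells at 4,000 per well; incubate 5 h at 37 C; add compound, human liver microsomes and NADPH; incubate 16 h at 37 C; add CellTiter-Glo; after 30 min at room temperature, read luminescence.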

[7] = p53 small molecule agonists, cell-based qHTS assay with rat liver microsomes: qHTS cell viability counter screen (AID 1963580); further: nearly all actives have a fitted effect of over 45% in size
Method in brief: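 Rat liver microsome (0.5 mg/mL final) and NADPH (0.5 mg/mL final) co-incubation with compounds for 16 h at 37 C on HCT-116 p53RE-bla cells; cytotoxicity taken from intracellular ATP luminescence.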

[8] = p53 small molecule agonists, cell-based qHTS assay: qHTS cell viability counter screen (AID 1963581); further: nearly all actives have a fitted effect of over 45% in size
Method in brief: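 Counter screen read by CellTiter-Glo luminescence (ATP content, 30 min at room temperature), run in the same wells as the beta-lactamase reporter read. HCT-116 p53RE-bla cells saw compounds for 16 h at 37 C.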

[9] = p53 small molecule agonists, cell-based qHTS assay (AID 1963582; active means well fitted activation curve with a large enough effect in the signal ratio in the repeat runs, not every such curve was filed as active; the % refers to the signal ratio)
Method in brief: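 Read-out is beta-lactamase FRET fluorescence after 2 h at room temperature with LiveBLAzer B/G substrate. p53 response element-bla cells were treated 16 h at 37 C with compounds in DMSO, added 5 h after seeding.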

[10] = biological target: 5-hydroxytryptamine receptor 2A (Homo sapiens) (UniProt P28223); test: 5-hydroxytryptamine receptor 2A (HTR2A) small molecule antagonists, cell-based qHTS assay (AID 1963586); further: nearly all actives have a fitted effect of over 45% in size
Chain of 5-hydroxytryptamine receptor 2A (Homo sapiens) (P28223 whole entry, looked up): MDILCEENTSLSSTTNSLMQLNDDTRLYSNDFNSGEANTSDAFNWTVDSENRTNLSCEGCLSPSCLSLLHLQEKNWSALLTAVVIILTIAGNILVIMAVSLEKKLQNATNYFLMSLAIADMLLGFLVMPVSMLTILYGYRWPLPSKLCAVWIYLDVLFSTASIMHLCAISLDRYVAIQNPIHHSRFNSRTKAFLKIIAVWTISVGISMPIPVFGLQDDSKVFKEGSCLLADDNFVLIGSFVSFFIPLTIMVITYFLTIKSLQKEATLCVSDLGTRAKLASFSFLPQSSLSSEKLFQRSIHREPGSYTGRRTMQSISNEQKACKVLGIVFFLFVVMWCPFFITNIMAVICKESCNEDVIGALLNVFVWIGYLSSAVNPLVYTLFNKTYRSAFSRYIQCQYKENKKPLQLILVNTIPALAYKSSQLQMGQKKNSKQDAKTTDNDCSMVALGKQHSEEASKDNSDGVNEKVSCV
Method in brief: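 CHO cells stably expressing human HTR2A were plated for 18 h at 37 C, then loaded with calcium dye for 1 h. Compounds were preincubated 5 min at room temperature before DOI (4 nM solution) was added. Kinetic fluorescence was read for 3 min.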

[11] = biological target: 5-hydroxytryptamine receptor 2A (Homo sapiens) (UniProt P28223); test: 5-hydroxytryptamine receptor 2A (HTR2A) small molecule agonists, cell-based qHTS assay (AID 1963587); further: nearly all actives have a fitted effect of over 30% in size; further: potency means the concentration at half of the fitted maximal effect
Method in brief: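 Kinetic calcium-flux fluorescence (2 min, 1 sec intervals) after compound addition in agonist mode. HTR2A-CHO cells were cultured 18 h, then dye-loaded 1 h at 37 C.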

[12] = biological target: Muscarinic acetylcholine receptor M1 (Homo sapiens) (UniProt P11229); test: Cholinergic receptor muscarinic 1 (CHRM1) small molecule antagonists, cell-based qHTS assay (AID 1963588); further: nearly all actives have a fitted effect of over 40% in size
Chain of Muscarinic acetylcholine receptor M1 (Homo sapiens) (P11229 whole entry, looked up): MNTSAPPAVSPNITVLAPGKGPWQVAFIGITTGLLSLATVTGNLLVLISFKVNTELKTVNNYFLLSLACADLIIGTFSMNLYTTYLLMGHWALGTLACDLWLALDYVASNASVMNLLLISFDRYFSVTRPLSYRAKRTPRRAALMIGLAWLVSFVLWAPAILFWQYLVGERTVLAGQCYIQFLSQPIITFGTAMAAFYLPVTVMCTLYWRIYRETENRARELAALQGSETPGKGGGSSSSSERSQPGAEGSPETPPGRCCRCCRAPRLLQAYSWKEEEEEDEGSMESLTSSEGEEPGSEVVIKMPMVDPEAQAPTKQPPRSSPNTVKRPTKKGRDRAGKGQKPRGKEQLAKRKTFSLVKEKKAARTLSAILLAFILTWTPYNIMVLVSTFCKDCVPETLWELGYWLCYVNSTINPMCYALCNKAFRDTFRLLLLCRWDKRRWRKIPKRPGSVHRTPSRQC
Method in brief: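 Compounds were tested at 15 concentrations in three independent runs. Dye-loaded CHRM1-CHO cells were exposed 5 min at room temperature before stimulation by acetylcholine added at 50nM. Intracellular calcium was read kinetically on FDSS for 3 min.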

[13] = biological target: Muscarinic acetylcholine receptor M1 (Homo sapiens) (UniProt P11229); test: Cholinergic receptor muscarinic 1 (CHRM1) small molecule agonists, cell-based qHTS assay (AID 1963589); further: nearly all actives have a fitted effect of over 35% in size
Method in brief: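 Agonist-mode calcium-flux screen: compounds at 15 concentrations, three independent runs, were pin-transferred onto dye-loaded human CHRM1-CHO cells. Fluorescence was then recorded kinetically every second over minutes.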

[14] = cAMP Responsive Elements (CRE) small molecule agonists, cell-based qHTS assay (AID 1963590)
Method in brief: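 Agonist mode: compound added to CRE-bla HEK 293T cells (2,000/well, 18 h after plating) for 3 h at 37 C/5% CO2. Reporter activity detected via FRET beta-lactamase substrate, 2 h room-temperature loading.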

[15] = cAMP Responsive Elements (CRE) small molecule antagonists, cell-based qHTS assay (AID 1963591; active means well fitted inhibition curve with a large enough effect in the signal ratio in the repeat runs, not every such curve was filed as active; the % refers to the signal ratio)
Method in brief: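 Antagonist mode: compounds are added alongside the adenylyl cyclase activator NKH477 (0.25 uM final) to CRE-bla HEK293T cells for 3 h. LiveBLAzer FRET substrate, 2 h at room temperature, reports bla expression.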

[16] = biological target: Beta-2 adrenergic receptor (Homo sapiens) (UniProt P07550); test: Adrenergic beta2 receptor (ADRB2) small molecule antagonists, cell-based qHTS assay (AID 1963592); further: series mostly up to about 92 µM; nearly all actives have a fitted effect of over 50% in size
Chain of Beta-2 adrenergic receptor (Homo sapiens) (P07550 whole entry, looked up): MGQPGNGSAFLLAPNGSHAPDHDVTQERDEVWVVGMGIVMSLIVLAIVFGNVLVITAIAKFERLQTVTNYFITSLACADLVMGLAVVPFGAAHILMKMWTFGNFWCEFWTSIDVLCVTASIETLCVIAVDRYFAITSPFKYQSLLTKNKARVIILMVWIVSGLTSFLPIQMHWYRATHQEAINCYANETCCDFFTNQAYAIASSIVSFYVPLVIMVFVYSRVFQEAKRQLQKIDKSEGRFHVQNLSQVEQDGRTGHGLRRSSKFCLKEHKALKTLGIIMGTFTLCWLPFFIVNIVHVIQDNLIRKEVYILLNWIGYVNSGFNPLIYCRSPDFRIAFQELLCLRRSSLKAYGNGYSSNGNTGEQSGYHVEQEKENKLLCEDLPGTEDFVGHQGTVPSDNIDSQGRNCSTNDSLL
Method in brief: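 Assay format: CHO-ADRB2 cells, 18-20hr seeding at 37C/5% CO2, then compound plus 1nM isoproterenol agonist mix for 0.5hr RT. Homogeneous time-resolved fluorescence cAMP detection after 1hr, expressed as 665/615 nm ratio.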

[17] = biological target: Beta-2 adrenergic receptor (Homo sapiens) (UniProt P07550); test: Adrenergic beta2 receptor (ADRB2) small molecule agonists, cell-based qHTS assay (AID 1963593);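 further: CHO cells stably overexpressing human ADRB2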
Method in brief: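 CHO cells stably over-expressing ADRB2 were plated overnight at 37C, then dosed with compounds plus a stimulation mix containing 100uM IBMX and 25uM Ro-20-1724 for 0.5hr at room temperature. cAMP was measured by HTRF competition, 1hr.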

[18] = biological target: D(2) dopamine receptor (Homo sapiens) (UniProt P14416); test: Dopamine D2 receptor (DRD2) small molecule agonists, cell-based qHTS assay (AID 1963594); further: nearly all actives have a fitted effect of over 35% in size
Chain of D(2) dopamine receptor (Homo sapiens) (P14416 whole entry, looked up): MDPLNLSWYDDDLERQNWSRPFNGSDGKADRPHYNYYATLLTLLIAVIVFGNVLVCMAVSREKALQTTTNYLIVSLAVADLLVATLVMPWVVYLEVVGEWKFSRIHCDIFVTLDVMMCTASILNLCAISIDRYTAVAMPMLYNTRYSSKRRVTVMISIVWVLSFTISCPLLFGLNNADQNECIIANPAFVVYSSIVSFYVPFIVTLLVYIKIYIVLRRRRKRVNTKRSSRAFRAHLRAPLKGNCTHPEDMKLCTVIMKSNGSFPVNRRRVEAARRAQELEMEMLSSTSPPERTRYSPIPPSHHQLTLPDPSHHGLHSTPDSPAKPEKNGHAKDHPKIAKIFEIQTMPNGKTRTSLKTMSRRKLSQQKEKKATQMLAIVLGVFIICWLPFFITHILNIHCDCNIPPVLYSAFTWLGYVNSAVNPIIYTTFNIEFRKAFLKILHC
Method in brief: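 cAMP accumulation in DRD2-HEK293 cells measured by HTRF after 1 h detection; compounds added 10 min before NKH477 (200nM […]) forskolin-analogue stimulation, 30 min at room temperature, with Ro20-1724 present at 0.1 mM final.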

[19] = biological target: D(2) dopamine receptor (Homo sapiens) (UniProt P14416); test: Dopamine D2 receptor (DRD2) small molecule antagonists, cell-based qHTS assay (AID 1963595; active means well fitted inhibition curve with a large enough effect in the signal ratio in the repeat runs, with a control signal flat; the % refers to the signal ratio)
Method in brief: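 Antagonist mode in DRD2-HEK293 cells: after compound addition with 0.1 mM Ro20-1724, cells received quinpirole (12 nM) and NKH477 (200 nM) for 30 min at room temperature; HTRF cAMP read after 1 h detection.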

[20] = p53 small molecule agonists, cell-based qHTS assay with human liver microsomes (AID 1963577)
Method in brief: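 Cells carrying a p53-responsive bla reporter were rested 5 h (37 C, 5% CO2) before compound transfer. Human liver microsomes plus NADPH, 0.5 mg/mL final apiece, supplied metabolism during the 16 h 37 C exposure.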
On the % scale 0 is the no-effect control and ±100 the full control effect.

CCOC(OCC)C(=O)c1ccccc1
inactive: Potency [1] | Potency [2] | Potency [3] | Potency [4] | Potency [5] | Potency [6] | Potency [7] | Potency [8] | Potency [9] | Potency [10] | Potency [11] | Potency [12] | Potency [13] | Potency [14] | Potency [15] | Potency [16] | Potency [17] | Potency [18] | Potency [19]

CCCCC(CC)COC(=O)CCCCCCCC(=O)OCC(CC)CCCC (stereo unspecified)
inactive: Potency [3] | Potency [4] | Potency [20] | Potency [5] | Potency [7] | Potency [8] | Potency [9] | Potency [10] | Potency [12] | Potency [13] | Potency [15] | Potency [16] | Potency [17] | Potency [18] | Potency [19]
15.4 µM (active) and inactive: Potency [2]
9.77 µM (active) and inactive: Potency [11]
54.5 µM (active) and inactive: Potency [1]

O=C1OC(=O)C2CC=CCC12 (stereo unspecified)
inactive: Potency [1] | Potency [2] | Potency [3] | Potency [4] | Potency [20] | Potency [6] | Potency [7] | Potency [8] | Potency [9] | Potency [10] | Potency [11] | Potency [12] | Potency [14] | Potency [15] | Potency [16] | Potency [17] | Potency [18] | Potency [19]

CCCCC(CC)COCCO (stereo unspecified)
inactive: Potency [1] | Potency [2] | Potency [3] | Potency [4] | Potency [20] | Potency [5] | Potency [7] | Potency [8] | Potency [9] | Potency [10] | Potency [11] | Potency [12] | Potency [13] | Potency [14] | Potency [15] | Potency [16] | Potency [17] | Potency [18] | Potency [19]

Oc1cc(O)c2c(c1)O[C@H](c1ccc(O)c(O)c1)[C@H](O)C2
inactive: Potency [1] | Potency [2] | Potency [3] | Potency [4] | Potency [20] | Potency [5] | Potency [7] | Potency [8] | Potency [9] | Potency [10] | Potency [12] | Potency [13] | Potency [14] | Potency [15] | Potency [16] | Potency [17] | Potency [18]

CCOC(=O)CCC(C)=O
inactive: Potency [1] | Potency [2] | Potency [3] | Potency [20] | Potency [5] | Potency [6] | Potency [7] | Potency [8] | Potency [9] | Potency [10] | Potency [11] | Potency [12] | Potency [13] | Potency [14] | Potency [15] | Potency [16] | Potency [18] | Potency [19]

COC(=O)Nc1nc2ccc(S(=O)c3ccccc3)cc2[nH]1 (stereo unspecified)
inactive: Potency [1] | Potency [3] | Potency [4] | Potency [6] | Potency [7] | Potency [14] | Potency [15] | Potency [16] | Potency [17] | Potency [18] | Potency [19]
inactive and 13.3 µM (active): Potency [2]

CC(C)OCCO
inactive: Potency [1] | Potency [2] | Potency [3] | Potency [20] | Potency [5] | Potency [6] | Potency [7] | Potency [8] | Potency [9] | Potency [10] | Potency [11] | Potency [12] | Potency [13] | Potency [15] | Potency [16] | Potency [17] | Potency [18] | Potency [19]

O=C1CC[C@H](C(=O)N2CCCCC2)N1
inactive: Potency [1] | Potency [2] | Potency [4] | Potency [20] | Potency [5] | Potency [6] | Potency [7] | Potency [8] | Potency [9] | Potency [10] | Potency [11] | Potency [12] | Potency [13] | Potency [14] | Potency [15] | Potency [16] | Potency [18] | Potency [19]

CCOCCOCCOCC
inactive: Potency [1] | Potency [2] | Potency [4] | Potency [20] | Potency [5] | Potency [6] | Potency [7] | Potency [8] | Potency [9] | Potency [10] | Potency [11] | Potency [12] | Potency [13] | Potency [14] | Potency [15] | Potency [16] | Potency [17]

Clc1ccccc1-c1nc(-c2ccncc2)no1
inactive: Potency [1] | Potency [4] | Potency [20] | Potency [5] | Potency [6] | Potency [7] | Potency [8] | Potency [9] | Potency [10] | Potency [11] | Potency [12] | Potency [13] | Potency [14] | Potency [15] | Potency [16] | Potency [17] | Potency [18]
active: Potency [2] 2.11 µM

CCCCOC(O)CC (stereo unspecified)
inactive: Potency [1] | Potency [2] | Potency [4] | Potency [20] | Potency [5] | Potency [6] | Potency [7] | Potency [8] | Potency [9] | Potency [10] | Potency [11] | Potency [12] | Potency [13] | Potency [14] | Potency [15] | Potency [16] | Potency [17] | Potency [18] | Potency [19]

OCCc1ccccn1
inactive: Potency [1] | Potency [2] | Potency [4] | Potency [20] | Potency [5] | Potency [6] | Potency [7] | Potency [8] | Potency [9] | Potency [10] | Potency [11] | Potency [12] | Potency [13] | Potency [14] | Potency [15] | Potency [16] | Potency [18]

C=CCCCCCCCCCCCCCCCC
inactive: activity change, negative = cytotoxicity [1] 2.1% [at 8.39 µM] | activity, positive = activation [2] 1.31% [at 8.39 µM] | activation [4] -0.775% [at 5.23 µM] | activation [20] -1.7% [at 5.99 µM] | activation [5] -2.36% [at 5.99 µM] | activity change, negative = cytotoxicity [6] -5.51% [at 5.99 µM] | activity change, negative = cytotoxicity [7] -2.99% [at 5.99 µM] | activity change, negative = cytotoxicity [8] -20.9% [at 5.99 µM] | activation [9] 2.83% [at 5.99 µM] | activity, negative = inhibition [10] -3.97% [at 5.62 µM] | activation [11] -2.29% [at 7.02 µM] | activity, negative = inhibition [12] -31.3% [at 5.58 µM] | activation [13] 1.23% [at 6.97 µM] | activation [14] 0.435% [at 8.39 µM] | activity change, negative = inhibition [15] -13% [at 8.39 µM] | activity change, negative = inhibition [16] -9.53% [at 8.39 µM] | activation [18] 0.185% [at 8.39 µM] | activity change, negative = inhibition [19] -1.92% [at 8.38 µM]
